Rows were chosen to be rich in hits. Some 6.9% of all compounds tested hit in one or more screens of this group.
SKKanGAS inh: inhibitors of SKKanGAS S. pyogenes growth in kanamycin (SK-promoter or general growth effect). BacTiter-Glo, 6 h. inhibition, % at 7.5 µM. actives 1.3% (n = 300,000). AID 1662;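 active means mean replicate score, as percent of positive control median, at least 50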;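 further: strain carries kanamycin resistance gene driven by streptokinase promoter and grows in 40 µg/ml kanamycin; loss of luminescence reflects streptokinase promoter inhibition or plain growth inhibition; 0% = median of DMSO wells and 100% = positive control at its reference dose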
MPTP block: blocks calcium-induced mitochondrial swelling | isolated mouse mitochondria, Ca2+ swelling absorbance, 30 min | inhibition, % at 10 µM | actives 1.4% (n = 360,000) | AID 602449;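 active means inhibition of 50% or more, scaled per plate between neutral and stimulator controls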;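 further: 0% = DMSO wells given calcium and 100% = 1 mM EGTA wells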
CSC inhib: blocks cancer stem cells; cancer stem cell-like cells viability, luminescence; inhibition, % at 7.5 µM; actives 1.1% (n = 300,000); AID 2717; in the data active means inhibition above about 75%; tested in HMLE shEcad cells
NR3A LBD binder: NR3A (human) ligand-binding domain modulation; NR3A LBD differential scanning fluorimetry, Tm shift; 0% = protein alone, 100% = glycine-bound protein; Tm shift relative to glycine control, % at 25 µM; actives 2.5% (n = 340,000); AID 1259313;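 active means melting temperature shift of at least 10% of the positive control shift, at one fixed dose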
Beta cell apopt: blocks beta cell apoptosis. INS-1E cytokine-induced death, ATP luminescence, 48 h; percent of positive-control rescue, neutral wells zero. protection from apoptosis, % (no concentration beside the values). actives 0.8% (n = 300,000). AID 435005;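 active means Every replicate reaches about 75%, or at least half do and their mean reaches it too, limit read from the data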;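 further: 0% = cytokine-treated negative control wells and 100% = positive control rescue; higher means more ATP so stronger rescue from cytokine killing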
Mdm2-MdmX inh: inhibitors of human Mdm2/MdmX interaction | O15151+Q00987 | SaOS-2 split-luciferase Mdm2/MdmX complementation, luminescence | inhibition, % at 8 µM | actives 3% (n = 330,000);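 active means inhibition of at least 50% at 8 µM in the primary screen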
Mdm2-MdmX conf: confirmation of human Mdm2/MdmX interaction inhibitors. shares compounds with Mdm2-MdmX inh. Mdm2-MdmX binding, luminescent assay. inhibition, % at 8 µM. actives 55% (n = 10,000); in the data active means inhibition above about 40%
Full FLuc ctr: inhibits full-length luciferase, flagging false Mdm2/MdmX hits | shares compounds with Mdm2-MdmX inh | SaOS-2 full-length luciferase counterscreen, luminescence | inhibition, % at 8 µM | actives 77% (n = 6,200) | AID 504607;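 active means mean inhibition at 8 µM reaching about 37%, which flags the compound as non-specific, limit read from the data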;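 further: p53-null SaOS-2 cells with luciferase driven by a doxycycline-inducible promoter; compound on cells about two nights before reading with doxycycline added after day one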
* hit, by the source's call; · = no result shown.

SMILES	SKKanGAS inh	MPTP block	CSC inhib	NR3A LBD binder	Beta cell apopt	Mdm2-MdmX inh	Mdm2-MdmX conf	Full FLuc ctr
CC12CCC3C(CCC4(O)CC(O)CCC34C=NO)C1(O)CCC2C1=COC(=O)C1 (configuration not stated)	·	-1	·	0	·	·	·	·
O=C(CSC1c2ccccc2-c2ccccc21)N/N=C/c1ccccc1O	5	15	83*	6	87*	82*	76*	28
C=CC[C@@H](CC/C=C/C=C/CC/C=C\[C@@H]1CSC([C@@H]2C[C@@H]2C)=N1)OC	·	1	·	6	·	56*	49*	114*
CC(C)(O)[C@H]1O[C@H]2CC[C@@]3(C)[C@@](O)(CC[C@H]4Cc5c([nH]c6ccccc56)[C@@]43C)C2=CC1=O	7	·	16	-8	4	62*	50*	77*
O=c1c(C=NCc2cccs2)c(O)n(C2CCCCC2)c(=O)n1C1CCCCC1	14	1	46	-4	1	27	·	·
Cn1c(NN=O)nc2ccccc21	56*	0	115*	-1	100*	59*	82*	36
CC1=Nc2ccccc2/C1=C/c1c(O)n(C)c(=O)[nH]c1=O	0	0	12	1	-7	-5	·	·
CN1CCc2cc3c(c4c2C1Cc1ccccc1-4)OCO3 (configuration not stated)	4	0	18	2	88*	59*	52*	61*
C/C=C(\C)C(=O)OC1C(C)=C2C(C1OC(=O)CCCCC)C(C)(OC(C)=O)CC(OC(=O)CCC)C1(O)C2OC(=O)C1(C)O (configuration not stated)	31	·	101*	·	107*	82*	64*	24
CN(C)c1ccc(-[n+]2c(-c3ccccc3)cc(-c3ccccc3)cc2-c2ccccc2)cc1	-5	2	·	-7	·	89*	95*	23
Nc1ccc2ccc3cccc[n+]3c2c1	4	0	9	5	23	10	·	·
C[n+]1c(-c2ccccc2)c2cc(N)ccc2c2ccc(N)cc21	100*	5	44	-3	97*	85*	70*	13
CC/C=C/CC(=O)N[C@@H](c1ccccc1)[C@@H](O)C(=O)O[C@H]1C[C@@]2(O)[C@@H](OC(=O)c3ccccc3)C3[C@](C)(C(=O)[C@H](OC(C)=O)C(=C1C)C2(C)C)[C@@H](O)C[C@H]1OC[C@@]31OC(C)=O (some centres not stated)	0	-2	64	-2	·	69*	67*	48*
O=C1NC(=O)C(=Cc2ccc(-c3cc(Cl)ccc3[N+](=O)[O-])o2)C(=O)N1	0	31	·	1	·	·	·	·
COC(=O)C1=CO[C@@H](C)[C@@H]2CN3CC[C@]4(C(=O)Nc5ccccc54)[C@@H]3C[C@H]12	8	0	2	-1	1	7	·	·
O=C1Nc2cc(C(=O)N3CCC4(CC3)OCCO4)ccc2S/C1=C\c1ccccc1	-2	0	52	-1	17	61*	50*	66*
COC(=O)C1=C(c2cccc(OCc3ccccc3)c2)C[C@@H]2CC[C@H]1N2C(=O)NC1CCN(Cc2ccccc2)CC1	·	0	22	1	8	61*	40*	71*
N=C1c2ccccc2CN1c1cccc([N+](=O)[O-])c1	-13	-1	-12	0	-2	-4	·	·
C[C@]12CCC3C(CC[C@H]4C[C@@H](O)CC[C@]34C)C1C[C@@H](O)[C@@H]2O (some centres not stated)	·	-2	·	0	·	·	·	·
CCOc1ccc(-n2c(-c3ccoc3)nc3ccccc3c2=O)cc1	5	-1	·	1	·	-2	·	·
CCCCCn1c(=O)c(C(=O)Nc2ccccn2)c(O)c2ccccc21	1	5	20	0	·	54*	19	·
COc1cc(/C=C/c2nc3ccccc3c(=O)n2-c2ccccc2O)ccc1O	27	2	-2	-23	-1	69*	18	·
COC(=O)C[C@]1(C(=O)OC)CN(C#N)N(c2ccc(Cl)cc2)C12c1ccccc1-c1ccccc12	-28	-1	0	2	112*	99*	7	·
CC(=Nc1ccccc1N)c1c(O)n(C)c(=O)[nH]c1=O	3	1	-6	0	-6	12	·	·
Cc1ccc2c(c1)N(C(=O)CCC(=O)N1CCC3(CC1)OCCO3)CC(C)O2 (configuration not stated)	-3	0	-4	1	-3	15	·	·
SMILES	SKKanGAS inh	MPTP block	CSC inhib	NR3A LBD binder	Beta cell apopt	Mdm2-MdmX inh	Mdm2-MdmX conf	Full FLuc ctr
COc1ccc(CNCCc2c(C)[nH]c3ccc(OC(F)(F)F)cc23)c(OC)c1	-1	2	16	5	88*	87*	53*	52*
C=C1C(=O)O[C@@H]2C[C@@H](C)[C@H]3C=CC(=O)[C@]3(O)C[C@@H]12	1	0	3	-1	2	58*	-8	·
COc1cc(OC)c2c(c1)OCC1CON(C)C21 (configuration not stated)	14	-2	-14	0	1	-33	·	·
O=C1NCN(c2ccccc2)C12CCN(C(c1ccnc3ccccc13)c1nnnn1Cc1ccccc1)CC2 (configuration not stated)	·	0	·	·	·	·	·	·
CS(=O)(=O)c1ccc(C2=C(CNC(=O)c3cccs3)[C@H]3CC[C@@H](C2)N3Cc2ccco2)cc1	·	0	·	·	·	·	·	·
O=C(Cc1ccccc1)OCCNC(=O)c1cccnc1	-5	-1	·	2	·	18	·	·
CCOc1ccccc1N=C1SCCCN1C	-1	-1	-3	2	-7	11	·	·
Nc1c(C(=O)NCCc2ccccc2)c2nc3ccccc3nc2n1CCN1CCOCC1	14	-1	·	12*	·	54*	28	·
COc1ccc2c(c1O)C13CCN(C)C(C2)C1CCC(=O)C3 (configuration not stated)	5	1	-7	3	-3	6	·	·
COc1cccc(NP(=O)(Oc2ccccc2)Oc2ccccc2)c1	-2	0	99*	1	7	58*	53*	37*
COc1ccc(C[C@H]2NC[C@H](O)[C@H]2OC(C)=O)cc1	0	0	79*	-2	51	98*	98*	5
COc1cc2c3cc1Oc1c(OC)c(OC)cc4c1[C@H](Cc1ccc(cc1)Oc1cc(ccc1O)C[C@H]3N(C)CC2)N(C)CC4	·	-2	-4	1	17	97*	57*	30
CCOC(=O)C1(CCc2ccccc2)CCN(Cc2ccc3c(c2)OCCO3)CC1	-3	28	43	0	·	15	·	·
COC(=O)[C@@H]1C[C@H]1[C@@H](NP(=O)(c1ccccc1)c1ccccc1)c1ccccc1	3	0	7	-5	0	56*	40*	63*
COC(=O)C1=C(c2cc3ccccc3s2)C[C@@H]2CC[C@H]1N2C(=O)NCc1ccc(C(F)(F)F)cc1	32	1	60	-6	-1	57*	18	·
Cc1ccc(C(O)(c2ccc(C)c(C)c2)C2CN3CCC2CC3)cc1C (configuration not stated)	9	1	2	0	16	61*	44*	74*
COC(=O)C1=C(c2ccc(Cl)c(C(F)(F)F)c2)C[C@@H]2CC[C@H]1N2C(=O)N1CCC(O)(c2ccc(Cl)cc2)CC1	·	-2	·	-4	5	88*	16	·
COc1cccc(NP(=O)(Oc2ccccc2Cl)Oc2ccccc2Cl)c1	20	-2	34	-7	-3	-5	·	·
